We go through 22 compounds from PubChem BioAssay AID743287 (Broad Institute, 2014).

The campaign covered roughly 370,000 compounds. About 2,300 (0.62%) were called active.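 How the source made its calls: active means lowest replicate activation of at least 40%, so every replicate reaches that level; inactive means the rest.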 For the sample, actives were picked, then their nearest neighbours and some compounds at random.

The assay is described as follows: primary screen for activators of insulin secretion dependent on glucose, INS-1E cells, GLuc reporter luminescence (AID 743287).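 Further: 0% = median of neutral control wells and 100% = median of IBMX positive control wells.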 The following applies: INS-1E GLuc reporter insulin secretion, 2-3 h, at 16.6 µM, active compounds read high.
In the case of `CC(=O)N(C)C[C@@H]1Oc2ccc(NC(=O)NC(C)C)cc2C(=O)N(C)C[C@H]1C`, the activation was 9.69% (inactive).
For `O=C(NC[C@@H]1[C@@H](c2ccccc2)[C@@H](CO)N1Cc1ccccn1)C1CCC1`, the activation was 1.69% (inactive).
On to `CO[C@H]1CN(C)C(=O)c2ccc(NC(=O)C3CCCC3)cc2OC[C@@H](C)NC[C@@H]1C`, for which the activation is -7.48% (inactive).
As to `Cc1onc(-c2c(F)cccc2Cl)c1C(=O)Nc1cccc(S(=O)(=O)N2CCCCC2)c1`, the activation was -9.79% (inactive).
Consider `COc1ccc(NC(=O)N(C)C[C@@H]2Oc3c(NS(=O)(=O)c4cn(C)cn4)cccc3C(=O)N([C@H](C)CO)C[C@@H]2C)cc1`, for which the activation is 8.28% (inactive).
Turning to `COc1ccc2c3c([nH]c2c1)[C@@H](CO)N(C(=O)C1CC1)CC31CCN(C(=O)c2ccncc2)CC1`, the activation was 1.51% (inactive).
For the compound `CC(C)NC(=O)Nc1ccc2c(c1)CC(=O)N(C)C[C@@H](C)[C@@H](CN(C)C(=O)OC(C)(C)C)O2`, the activation is 9.38% (inactive).
On to `COc1ccc2c3c(n(C)c2c1)[C@H](CO)N(C(=O)c1ccncc1)CC31CCN(CC2CC2)CC1`, for which the activation is 14.2% (inactive).
Regarding `CC(=O)Nc1ccc(S(=O)(=O)N2CCC(C(=O)NC3CC3)CC2)cc1`, the activation was 29.2% (inactive).
Regarding `COc1cccc(-c2cnc3c(c2)C(=O)N([C@H](C)CO)C[C@H](C)[C@H](CN(C)S(=O)(=O)c2cccc(F)c2)O3)c1`, the activation is -6.84% (inactive).
For `CNC[C@@H]1Oc2cc(-c3ccccc3OC)ccc2S(=O)(=O)N([C@H](C)CO)C[C@H]1C`, the activation was 5.62% (inactive).
Consider `COc1ccc2c3c([nH]c2c1)[C@@H](CO)N(C(=O)NC(C)C)CC31CN(C(=O)C2CCCC2)C1`, for which the activation is 3.69% (inactive).
In the case of `Cn1c(=O)oc2cc(S(=O)(=O)N3CCC(C(=O)Nc4ccc(OC(F)(F)F)cc4)CC3)ccc21` it was 48.6% (active); in that of `COCCNC(=S)N(CCc1c(C)[nH]c2ccc(C)cc12)Cc1cccnc1`, -2.95% (inactive).
In the case of `COC(=O)C1=C(C)N(Cc2cccc(C(F)(F)F)c2)C(=NCc2cccc(C(F)(F)F)c2)NC1c1ccccc1C(F)(F)F` (configuration not stated) it was 23.9% (inactive).
For `CCS(=O)(=O)Nc1ccc2c(c1)C(=O)N(C)[C@H]1CC[C@@H](CC(=O)N3CCCCC3)O[C@H]1CO2` the value was -5.88% (inactive); for `C[C@H]1CN([C@@H](C)CO)C(=O)c2cccc(NC(=O)Nc3ccc(C(F)(F)F)cc3)c2O[C@H]1CN(C)CC1CCCCC1`, -0.988% (inactive); for `COC(=O)CSc1nc2ccccc2c(=O)n1Cc1ccccc1`, 50% (active).
Turning to `CNC(=S)N/N=C/c1ccc(OCc2ccccc2)c(Br)c1`, the activation was 107% (active).
As to `O=C(Nc1ccc2c(c1)OCO2)c1sc2cc(Cl)ccc2c1Cl`, the activation is 69.2% (active).
As to `CC(Sc1nc2cc(Cl)ccc2s1)C(=O)Nc1ccc2c(c1)OCO2` (configuration not stated), the activation is -18.8% (inactive).
For the compound `Cc1ccc(S(=O)(=O)CCC(=O)OCc2ccccc2)cc1`, the activation is -1.88% (inactive).
